From PubChem BioAssay
Hits are enriched below; roughly 1.5% of the tested compounds scored in any of these assays.
N-glyco inh = blocks N-linked glycosylation in D54 reporter cells. D54 ERlucT glycosylation luciferase reporter, 24 h; percent of 100 nM tunicamycin response. reporter increase, % at 12.5 µM. actives 0.23% (n = 360,000). AID 588692;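 active = mean luciferase reporter signal, scaled so untreated is 0 and the glycosylation-blocking control 100, at or above a set limit in every replicate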;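 also: luciferase carries N-glycosylation sites so blocking glycosylation raises the light; 0% = median of neutral control wells and 100% = median of 100 nM tunicamycin wells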
RAD54 branch = inhibitors of human RAD54 branch migration; RAD54 Holliday junction branch migration, FAM/BHQ fluorescence; actives 0.14% (n = 360,000); inhibition, % at 10.4 µM; AID 602329;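 active = mean normalized replicate activity at least 40 and at least half of replicates scoring 40 or more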;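 also: 0% = median of neutral control wells and 100% = median of positive control wells; inhibitors cause a drop in the FAM fluorescence signal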
Target sequence (Q92698 whole entry, looked up): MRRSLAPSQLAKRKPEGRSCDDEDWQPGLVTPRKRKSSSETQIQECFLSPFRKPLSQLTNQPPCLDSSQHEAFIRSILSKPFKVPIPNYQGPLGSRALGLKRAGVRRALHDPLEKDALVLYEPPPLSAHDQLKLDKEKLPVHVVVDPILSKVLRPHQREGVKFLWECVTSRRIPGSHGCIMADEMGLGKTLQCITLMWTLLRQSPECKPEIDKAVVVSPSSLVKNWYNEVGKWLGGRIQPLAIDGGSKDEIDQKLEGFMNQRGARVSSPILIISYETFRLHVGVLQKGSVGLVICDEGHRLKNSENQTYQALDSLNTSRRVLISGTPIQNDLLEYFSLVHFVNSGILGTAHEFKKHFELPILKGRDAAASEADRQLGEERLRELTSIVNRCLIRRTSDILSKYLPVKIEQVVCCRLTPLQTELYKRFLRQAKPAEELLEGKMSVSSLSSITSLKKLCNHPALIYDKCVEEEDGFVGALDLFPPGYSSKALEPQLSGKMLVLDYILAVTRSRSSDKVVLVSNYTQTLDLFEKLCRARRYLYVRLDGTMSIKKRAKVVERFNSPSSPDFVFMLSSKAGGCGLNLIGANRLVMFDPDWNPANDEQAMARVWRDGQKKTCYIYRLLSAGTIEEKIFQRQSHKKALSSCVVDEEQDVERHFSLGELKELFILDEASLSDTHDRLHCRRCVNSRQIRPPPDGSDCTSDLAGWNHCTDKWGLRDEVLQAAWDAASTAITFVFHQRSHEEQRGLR
PvdQ acylase = blocks Pseudomonas aeruginosa PvdQ acylase activity; inhibition, % at 10 µM; actives 0.063% (n = 340,000); AID 488965; purified PvdQ acylase, fluorescence plate reader; in the data active = inhibition above about 30%, passing the limit was not always enough;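 also: 0% = vehicle neutral wells and 100% = reference inhibitor wells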
F508del corr = correctors of CFTR F508del function in bronchial epithelial cells. CFBE cells, YFP halide quenching; stimulated with forskolin plus potentiator P3; % fluorescence drop versus neutral controls. actives 0.36% (n = 350,000). activity (quench increase), % at 7.58 µM;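 active = mean added fluorescence quench of at least 8% versus neutral control, with both replicates also reaching 8%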;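 also: cells transiently co-express mutant CFTR-F508del with the halide-sensitive YFP; corrector assay measuring rescue of mutant channel to the surface after 24 h compound exposure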
dFosB act = activators of mouse delta FosB homodimer. purified delta FosB, TAMRA-CDK5 oligo fluorescence polarization; percent of positive-control signal above neutral wells. AID 493131. actives 0.99% (n = 340,000). P13346. activation, % at 25 µM;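 active = mean activation above about 17%, with every replicate also reaching it, limit read from the data, passing the limit was not always enough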
RAD52 anneal inh = blocks human RAD52 DNA annealing; P43351; recombinant RAD52 DNA annealing, FRET fluorescence; inhibition, % at 18.7 µM; actives 0.46% (n = 360,000);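 active = every replicate showing at least 50% inhibition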
An asterisk follows results filed as active; ? = inconclusive; nt = no result shown; ! = not confirmed by another sample.

SMILES | N-glyco inh | RAD54 branch | PvdQ acylase | F508del corr | dFosB act | RAD52 anneal inh
CC(=O)c1ccc(-c2cnc3c(NC=O)cc(-c4ccc(S(C)(=O)=O)cc4)cn23)cc1 | -8.4 | -7.3 | nt | 6.3 | nt | -57.5
O=C(COc1ccccc1)OCC(=O)c1ccc(S(=O)(=O)N2CCCCC2)cc1 | -1.5 | 10.4 | 39.9* | 0.7 | 5.9 | -11.7
COC(=O)c1ccc(C2c3[nH]c4ccccc4c3C[C@H]3C(=O)N(C4CCN(Cc5ccccc5)CC4)CC(=O)N23)cc1 (stereo partly specified) | -5.3 | 6.7 | -9.2 | 4.0 | 55.4* | -7.6
COc1ccc(NC(=O)Cn2nnc(-c3ccccc3NC(=O)c3ccco3)n2)cc1 | 7.9 | 0.2 | -3.4 | nt | 26.5* | nt
COc1ccccc1-c1ccc([C@H]2[C@H](C#N)N(C(=O)C3CC3)[C@H]2CO)cc1 | nt | 2.4 | nt | 2.5 | nt | -9.2
C[C@H](CO)N1C[C@H](C)[C@@H](CN(C)C(=O)NC2CCCCC2)OCCCC[C@H](C)Oc2ccc(NS(C)(=O)=O)cc2C1=O | nt | 5.9 | nt | -1.4 | nt | nt
COc1ccc(-n2nc(C(=O)NCC(=O)Nc3ccccn3)c3ccccc3c2=O)cc1Cl | 2.8 | 12.4 | -4.9 | nt | 67.2* | nt
COc1ccc(CNC(=O)C[C@H]2C=C[C@H](NC(=O)c3ccc4c(c3)OCO4)[C@@H](CO)O2)cc1 | nt | -2.2 | nt | 0.4 | nt | 7.4
C[C@@H]1CN([C@@H](C)CO)C(=O)c2cc(C#Cc3ccc(F)cc3)cnc2O[C@H]1CN(C)Cc1ccccn1 | nt | -5.9 | nt | 1.2 | nt | -5.2
COc1cc(SC)ccc1C(=O)N1CCN(c2ccccc2OC)CC1 | 15.1 | 5.6 | 17.7 | 14.5* | -2.3 | -13.1
COc1ccc(OC)c(C(=O)Cn2nnc(-c3ccc(N4CCOCC4)cc3)n2)c1 | 4.5 | -5.1 | -9.6 | 10.4* | -0.6 | -17.3
CCN(CC)c1ccc(/C=C(/C#N)c2nc3ccc(C)cc3[nH]2)c(OC(C)C)c1 | -3.8 | -15.8 | 0.6 | 17.5* | -14.2 | -417.4
CCCNC(=O)C[C@H]1CC[C@@H]2[C@H](COC[C@H](O)CN2Cc2cccc(F)c2)O1 | nt | -8.2 | nt | 4.5 | nt | 2.3
COc1ccc(CN(C)C[C@@H]2OCCCC[C@H](C)Oc3ccc(NS(=O)(=O)c4ccc(Cl)cc4)cc3C(=O)N([C@H](C)CO)C[C@H]2C)cc1 | nt | 2.3 | nt | -1.4 | nt | 57.5*
O=C(NC1Cc2ccccc2C1)[C@@H]1[C@@H](CO)[C@@H]2Cn3c(cccc3=O)[C@H]1N2C(=O)CC1CC1 | nt | -2.6 | nt | nt | nt | 5.3
COc1cc(OC)cc(-c2nc3ccccc3c(=O)n2OC(=O)c2ccc(C)c(C)c2)c1 | 13.6 | nt | 10.9 | 9.1* | -8.6 | -12.9
Cc1cccc(NC(=O)c2ccccc2NC(=O)C2CCCCC2)c1C | 0.3 | -0.1 | 6.7 | 8.1* | -9.0 | -10.8
COCC#Cc1cnc2c(c1)C(=O)N([C@@H](C)CO)C[C@H](C)[C@@H](CN(C)C(=O)c1ccc3c(c1)OCO3)O2 | nt | 13.1 | nt | 0.6 | nt | 19.6
N#C/C(=C\c1ccc[nH]1)C(=O)Nc1ccccc1F | -1.7 | -5.2 | 4.1 | 2.9 | 8.9 | -7.8
O=C(C[C@H]1C[C@H](C(=O)N2CCOCC2)[C@@]2(CCC3CCCC3)c3[nH]c4cc(-c5ccco5)ccc4c3CCN2C1=O)NCCN1CCOCC1 | -1.8 | 7.6 | 5.4 | -2.0 | -4.5 | -23.6
C#CCOCCOCCOCCNc1nc(N2CCN(C(=O)[C@H]([C@@H](C)CC)n3cc([C@@H](N)Cc4ccc(O)cc4)nn3)CC2)nc(N2CCN(C(=O)[C@H](Cc3cc4ccccc4[nH]3)n3cc([C@@H](N)CC(C)C)nn3)CC2)n1 | 3.6 | -7.5 | -3.7 | nt | 23.4* | nt
Cc1nnc(NC(=O)CSc2nnc3c(n2)[nH]c2ccc(Br)cc23)s1 | -0.1 | nt | 4.6 | -1.1 | 153.4* | -14.7
Cn1c(C(=O)NCCCN2CCc3ccccc3C2)cc2c(=O)n(C)c3ccccc3c21 | 3.2 | 19.2 | -8.5 | -1.3 | -20.4 | 20.0
Clc1ccc(SCc2cc(N3CCOCC3)nc(-c3ccccn3)n2)cc1 | -2.9 | nt | 11.2 | 8.1* | -3.3 | -27.3
COc1cccc(-c2ccc(C3[C@H]4CNC[C@@H]3N4Cc3cc(F)ccc3F)cc2)c1 (stereo partly specified) | nt | nt | nt | -0.4 | nt | 54.2*!
SMILES | N-glyco inh | RAD54 branch | PvdQ acylase | F508del corr | dFosB act | RAD52 anneal inh
O=C(CCl)Nc1cccc(S(=O)(=O)NC2=NCCC2)c1 | 60.2* | nt | 1.6 | -6.2 | -5.3 | -4.6
CN1C(=O)Nc2cccc3cccc1c23 | 8.3 | 5.5 | -11.0 | 1.0 | -4.6 | -2.8
CCC(=O)N1CCC2(CC1)CN(C(=O)Nc1ccccc1F)[C@H](CO)c1c2c2ccc(OC)cc2n1C | nt | nt | nt | -2.0 | nt | nt
CC(C)(C)OC(=O)CNC(=O)c1[nH]cnc1C(=O)Nc1ccc(CNC(=O)OC(C)(C)C)cc1 | -1.1 | 0.9 | 12.9 | -3.5 | -12.6 | 9.3
CCN1CCN(Cc2ccc(NC(=O)c3ccc(C)c(NC(=O)c4nccn4C)c3)cc2C(F)(F)F)CC1 | -8.7 | 2.9 | -7.4 | -2.1 | -22.1 | 5.7
CCOc1ccccc1NC(=O)CNC(=O)c1nn(-c2ccc(OC)c(OC)c2)c(=O)c2ccccc12 | 0.8 | -3.2 | -14.6 | -2.0 | -0.1 | -7.7
C[C@H](CO)N1C[C@H](C)[C@H](CN(C)C(=O)Nc2ccc(F)cc2)Oc2ncc(C3=CCCC3)cc2C1=O | nt | 1.5 | nt | -3.9 | nt | 5.5
N/C(=N\OC(=O)COc1ccc(Br)cc1Cl)c1cccnc1 | -1.1 | nt | 0.9 | nt | 19.7* | -19.5
COc1cccc(CN2CCC(C(=O)Nc3ccc(-c4cccc(C)c4)cc3)CC2)c1O | -2.2 | -5.5 | -17.0 | -0.5 | 40.2* | 2.5
COc1ccc(NC(=O)Nc2ccc3c(c2)C(=O)N([C@H](C)CO)C[C@@H](C)[C@H](CN(C)Cc2ccccc2)OCCCC[C@@H](C)O3)cc1 | nt | 7.5 | nt | -2.7 | nt | 68.7*
C/C=C/c1ccc([C@H]2[C@@H](CO)N(C(=O)CN(C)C)C23CN(C(=O)C2CC2)C3)cc1 | nt | nt | nt | 1.5 | nt | 1.7
O=C(Nc1cc(Cl)ccc1O)c1cc2n(n1)C(C(F)(F)F)CC(c1ccc3c(c1)OCO3)N2 (stereo unspecified) | -6.5 | -6.4 | -11.1 | nt | 6.1 | nt
COCC(=O)Nc1ccc2c(c1)C(=O)N(C)C[C@@H](OC)[C@@H](C)CN[C@@H](C)CO2 | nt | 12.8 | nt | -2.0 | nt | nt
CC(C)NC(=O)N(C)C[C@H]1Oc2ccc(NS(=O)(=O)c3ccc(F)cc3)cc2C(=O)N([C@H](C)CO)C[C@H]1C | nt | -16.1 | nt | -1.4 | nt | -2.9
O=C(C[C@H]1C=C[C@@H](NS(=O)(=O)c2cccc(F)c2)[C@@H](CO)O1)N1CCCCC1 | nt | -3.1 | nt | -0.2 | nt | -8.7
COc1ccccc1N1CCN(C(CNS(=O)(=O)c2cccs2)c2cccnc2)CC1 (stereo unspecified) | -3.1 | 8.8 | -16.1 | 8.1* | -9.9 | 0.0
COc1cccc(N=Nc2ccc3cccnc3c2O)c1 | -12.4 | 3.9 | -14.8 | 8.3* | -13.3 | -9.1
CCN(CC)CCNc1cccc2sc3ccccc3c(=O)c12 | ? | 89.8* | nt | 3.8 | nt | 35.0
CS(=O)(=O)Nc1ccc2c(c1)[C@H]1C[C@@H](CC(=O)NCc3cccnc3)O[C@@H](CO)[C@H]1O2 | nt | -14.5 | nt | 1.7 | nt | -6.6
O=C(NCc1ccc2c(c1)OCO2)c1cc2n(n1)C(C(F)(F)F)CC(c1ccc3c(c1)OCO3)N2 (stereo unspecified) | -0.7 | 3.3 | -15.3 | nt | 21.1* | nt
